According to PubChem BioAssay (Tox21):
The source made the active and inactive calls. Calls follow the shape of the dose curve; as a rule, active = well fitted activation curve with a large enough effect in the repeat runs; inconclusive = weak or mixed curves; inactive = flat fitted curve, though single readings scatter.

Test: Caspase-3/7 induction in CHO-K1 cells by small molecules, qHTS assay (AID 1346980); also: nearly all actives have a fitted effect of over 15% in size
Details: CHO-K1 caspase-3/7 induction, Caspase-Glo luminescence, 17 h; series mostly up to 92.4 µM; caspase-3/7 activation: at the top concentration
From the text: National Center for Advancing Translational Sciences [NCATS]
NIH Chemical Genomics Center [NCGC]
U.S. Environmental Protection Agency [EPA]
National Institutes of Environmental Health Sciences [NIEHS]
National Toxicology Program [NTP]
Apoptosis is a process of programmed cell death and plays a central role in the development of multicellular organisms. It is a highly regulated process and induces cell death by activating caspases, which are the members of cysteine aspartic acid-specific protease (caspase) family. Caspases involved in apoptosis are classified by their mechanism of action as initiator caspases (caspase-2, -8, -9 and -10) and executioner caspases (caspase-3, -6, and -7). Inhibition of apoptosis results in number of cancers, autoimmune diseases, inflammatory diseases and viral infection. To identify small molecule compounds that induce apoptosis, a homogeneous, luminescent Caspase-Glo 3/7 assay was used. Wild type CHO-K1 cells were used to screen Tox21 libraries for identifying caspase-3/7 activity inducers.
CHO-K1 cells were dispensed at 1,500 per well in 5uL of culture medium into white solid bottom 1536-well plates (Corning Life Sciences, Corning, NY) using a Multidrop Combi (Thermo Scientific, Waltham, MA) dispenser. The assay plates were incubated at 37 C and 5% CO2 for 5hr, and then 23nL of compounds dissolved in DMSO and positive control were transferred using a Pintool station (Wako, San Diego, CA). The assay plates were incubated at 37C and 5% CO2 for 17hr. For caspase-3/7 activity read, 4uL of Caspase-Glo 3/7 reagent (Promega Corporation, Madison, WI) was added to each well of the assay plates using Flying Reagent Dispenser (FRD, Aurora Discovery, San Diego, CA) and incubated the assay plates at room temperature for 30min. The luminescence signal was quantified using a ViewLux plate reader (Perkin Elmer, Shelton, CT).
% is scaled to controls: 0 for no effect and ±100 for the full control effect.

SMILES | caspase-3/7 activation | Potency
CCBr | -0.393% (inactive) | 
COP(=S)(OC)Oc1cc(Cl)c(I)cc1Cl | -2.36% (inactive) | 
CC(O)(CS(=O)(=O)c1ccc(F)cc1)C(=O)Nc1ccc(C#N)c(C(F)(F)F)c1 (stereo not given) | -2.29% [at 42.5 µM] (inactive) | 
C=CC[C@]1(O)CC[C@H]2[C@@H]3CCC4=CC(=O)CCC4=C3C=C[C@@]21C | -0.887% [at 42.5 µM] (inactive) | 
Cc1c(F)c(F)c(COC(=O)C2C(/C=C(\Cl)C(F)(F)F)C2(C)C)c(F)c1F (stereo not given) | 0.315% (inactive) | 
c1ccc(CN2CCNCC2)cc1 | -0.547% [at 240 µM] (inactive) | 
II | -3.13% (inactive) | 
CC(C)(C)C(O)C(Oc1ccc(Cl)cc1)n1cncn1 (stereo not given) | -1.17% (inactive) | 
COC(=O)c1cncn1C(C)c1ccccc1 (stereo not given) | -0.531% [at 42.5 µM] (inactive) | 
O=C(NC(=O)c1c(F)cccc1F)Nc1ccc(OC(F)(F)C(F)OC(F)(F)F)c(Cl)c1 (stereo not given) | 0.217% [at 42.5 µM] (inactive) | 
CNP(=O)(OC)Oc1ccc(C(C)(C)C)cc1Cl (stereo not given) | -1.65% (inactive) | 
CCOS(C)(=O)=O | 1.37% (inactive) | 
O=Cc1ccc(Cl)cc1Cl | 0.0827% (inactive) | 
CN1C(=O)NC(=O)C(C)(C2=CCCCC2)C1=O (stereo not given) | 0.133% [at 42.5 µM] (inactive) | 
CC1(C)CCC(Cc2ccc(Cl)cc2)C1(O)Cn1cncn1 (stereo not given) | -0.424% (inactive) | 
CO[C@@H]1[C@H](OC(=O)NC(=O)CCl)CC[C@]2(CO2)[C@H]1[C@@]1(C)O[C@@H]1CC=C(C)C | 1.61% [at 19 µM] (inactive) | 
O=C1NCN(c2ccccc2)C12CCN(CCCOc1ccc(F)cc1)CC2 | -2.31% [at 42.5 µM] (inactive) | 
CCCCN(N=O)C(=N)N[N+](=O)[O-] | 5.37% (inactive) | 
CC(c1ccc(O)cc1)(c1ccc(O)cc1)c1ccc(O)cc1 | 2.65% (inactive) | 
O=C(CBr)c1ccccc1 | 4.57% (inactive) | 

SMILES | caspase-3/7 activation | Potency
CC[C@H]1C[C@H]2[C@@H]3CCC4=CC(=O)CC[C@@H]4[C@H]3CC[C@]2(C)[C@H]1O | 1.5% [at 42.5 µM] (inactive) | 
CCc1ccc(C(=O)NN(C(=O)c2cc(C)cc(C)c2)C(C)(C)C)cc1 | -2.12% (inactive) | 
Cl/C=C\C[N+]12CN3CN(CN(C3)C1)C2 | 0.495% (inactive) | 
COc1cc(CC(C)N)cc2c1OCO2 (stereo not given) | -0.628% (inactive) | 
CN(C)c1ccc(N(C)C)cc1 | -0.75% (inactive) | 
O=C(CCl)c1ccc(Cl)cc1Cl |  | inactive
Cc1ccc2ccccc2c1 | 1.65% (inactive) | 
CCCCCCCCOC(=O)c1ccc(C(=O)OCCCCCCCC)c(C(=O)OCCCCCCCC)c1 | 0.0399% (inactive) | 
O=NN1CCCCCC1 | 1.56% (inactive) | 
ClCc1ccccc1 | -0.0606% (inactive) | 
COC1=CC(=O)O[C@@H](CCc2ccccc2)C1 | -1.35% (inactive) | 
CCOP(O)OCC | 0.217% (inactive) | 
O=C(Nc1ccccc1)Nc1cnns1 | -5.04% (inactive) | 
Clc1cccc(SC2CCNCC2)n1 | 0.804% [at 42.5 µM] (inactive) | 
CC/C(=N\OC/C=C/Cl)C1=C(O)CC(C2CCOCC2)CC1=O (stereo not given) | -0.232% (inactive) | 
C=CCOC(C)=O | 0.096% (inactive) | 
CO/C=C(/C(=O)OC)c1ccccc1COc1cccc(C(F)(F)F)n1 | -3.81% (inactive) | 
N#Cc1ccc(Cl)cc1 | -0.238% (inactive) | 
O=C(NCc1cccnc1)Nc1ccc([N+](=O)[O-])cc1 | 0.15% (inactive) | 
Cc1ccccc1CCl | -0.258% (inactive) | 
